The text below walks through data of PubChem BioAssay (Tox21).

Values without a mark were called inactive. Results filed as inconclusive are left out. Activity calls are given as the source filed them. Unless noted, calls come from the whole dose curve; as a rule, active = well fitted curve in the direction sought with a large enough effect in the repeat runs; inconclusive = weak or mixed curves; inactive = no such curve, though single readings can be large; an effect the other way counts as inactive or inconclusive.

Experiment [1] concerns the target Progesterone receptor (Homo sapiens) (UniProt P06401). Briefly: qHTS assay to identify small molecule agonists of the progesterone receptor (PR) signaling pathway (AID 1346784; calls by dose curve; note: nearly all actives have a fitted effect of over 30% in size). Summed up:
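HEK 293T PR-UAS-bla reporter cells, 2% charcoal-stripped FBS; 6 hr settle at 37C/5% CO2, compound (DMSO) 16 hr, LiveBLAzer B/G FRET substrate 2 hr RT, fluorescence intensity read.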
In general terms: qHTS replaces the single test concentration by a dilution series.

A short description of experiment [2]: qHTS assay to identify small molecule antagonists of the progesterone receptor (PR) signaling pathway - cell viability counter screen (AID 1346798). Note: series mostly up to about 92 µM; nearly all actives have a fitted effect of over 50% in size. Summed up:
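Luminescence readout (CellTiter-Glo, 30 min, RT) of viability in PR-UAS-bla HEK293T cells exposed to compound and R5020 agonist for 16 hr at 37C, 5% CO2; run in the same wells as the beta-lactamase reporter read.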

The nature of experiment [3]: qHTS assay to identify small molecule antagonists of the TGF-beta/Smad signaling pathway - cell viability counter screen (AID 1346824). Note: nearly all actives have a fitted effect of over 50% in size. Summed up: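 SBE-bla HEK 293T cells were plated overnight at 37 C, then given compounds in DMSO plus TGF-beta1 (added as 0.25 ng/mL solution) for 5 hr. After the bla read, CellTiter-Glo was added to the same wells and luminescence read after 30 min at room temperature.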

Experiment [4] is described as follows: qHTS assay to identify small molecule agonists of the TGF-beta/Smad signaling pathway - cell viability counter screen (AID 1346829). Note: top concentration of the series differs between compounds; nearly all actives have a fitted effect of over 45% in size. Summed up:
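Here the cytotoxicity of library compounds is measured in SBE-bla HEK 293T cells treated for 5 hr, using CellTiter-Glo added to wells already read for the beta-lactamase reporter.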

A short description of experiment [5]: qHTS assay to identify small molecule agonists of the TGF-beta/Smad signaling pathway (AID 1346859; active = well fitted activation curve with a large enough effect in the signal ratio in the repeat runs, not every such curve was filed as active; the % refers to the signal ratio; note: series mostly up to about 77 µM). Summed up: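 Read-out: fluorescence at 460 and 530 nm (405 nm excitation) after a 2 hr room-temperature incubation with beta-lactamase FRET substrate. SBE-bla HEK 293T cells had been treated with test compounds for 5 hr at 37 C.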
Experiment [6] deals with Thyrotropin-releasing hormone receptor (Homo sapiens) (UniProt P34981). Briefly: qHTS assay to identify small molecule antagonists of the thyrotropin-releasing hormone receptor (TRHR) signaling pathway (AID 1346877; active = well fitted inhibition curve with a large enough effect in the repeat runs, not every such curve was filed as active; note: series mostly up to about 51 µM). The gist of the method:
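Overnight-plated (18 h, 37 °C) HEK293 cells expressing TRHR were dye-loaded 2 h, treated with compound, then stimulated with TRH at 1 nM final. Fluorescence intensity was captured every second for 3 min.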

Experiment [7] has the same target. Briefly: qHTS assay to identify small molecule agonists of the thyrotropin-releasing hormone receptor (TRHR) signaling pathway (AID 1346891; calls by dose curve;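 note: HEK293 cells expressing TRHR with calcium dye readout; series mostly up to about 58 µM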). Summed up: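 HEK293/TRHR cells, 1500 per well, 18 h 37 °C; Ca dye 2 h 37 °C; pin-tool compound addition (agonist mode); kinetic fluorescence 3 min, 1 s reads; 15 concentrations, triplicate.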
Experiment [8] can be described thus: Human pregnane X receptor (PXR) small molecule agonists, qHTS cell viability counter screen (AID 1346977). Note: nearly all actives have a fitted effect of over 50% in size. Summed up:
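Fluorescence read-out (CellTiter-Fluor) of viability in PXR-Luc HepG2 cells, multiplexed with the luciferase agonist read. Compounds in DMSO added after 5hr plating; 24hr total exposure at 37C, 5% CO2.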

Experiment [9] can be described thus: Caspase-3/7 induction in HepG2 cells by small molecules, qHTS assay (AID 1346978). Note: nearly all actives have a fitted effect of over 15% in size. Summed up: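 Wild-type HepG2 cells (2,000/well) were settled 5 h at 37 C, 5% CO2, then exposed to compounds in DMSO for 17 h. Caspase-3/7 activity was read by luminescence 30 min after adding Caspase-Glo 3/7 reagent at room temperature.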
Experiment [10] can be described thus: Caspase-3/7 induction in CHO-K1 cells by small molecules, qHTS cell viability counter screen (AID 1346979). Note: nearly all actives have a fitted effect of over 35% in size. Note: potency is the fitted concentration of half-maximal effect. Summed up: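 CHO-K1 wt, 1,500 cells/well; 5hr pre-incubation 37C/5% CO2; compound pin transfer (DMSO); 16hr exposure; CellTiter-Fluor added, 1hr, fluorescence read.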
A short description of experiment [11]: Caspase-3/7 induction in CHO-K1 cells by small molecules, qHTS assay (AID 1346980). Note: nearly all actives have a fitted effect of over 15% in size. The gist of the method: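 Wild-type cells were seeded at 1,500 per well and settled 5 hr at 37 C, 5% CO2, then exposed to DMSO-dissolved compounds for 17 hr. Caspase-Glo 3/7 reagent was added, and luminescence was read after 30min at room temperature.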
The nature of experiment [12]: Caspase-3/7 induction in HepG2 cells by small molecules, qHTS cell viability counter screen (AID 1346981). Note: series mostly up to about 92 µM; nearly all actives have a fitted effect of over 30% in size. The gist of the method: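 Treatment of HepG2 cells with DMSO-delivered compounds ran 16 hr at 37 C following a 5-hr pre-incubation of 2,000 cells/well. CellTiter-Fluor fluorescence, read after 1 hr, served as the viability measure in a qHTS format.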
The target in experiment [13] is Nuclear receptor subfamily 1 group I member 2 (Homo sapiens) (UniProt O75469). Briefly: Human pregnane X receptor (PXR) small molecule agonists, qHTS assay (AID 1346982). Note: nearly all actives have a fitted effect of over 35% in size. Note: potency is the fitted concentration of half-maximal effect. Summed up: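 Stable HepG2 line reporting PXR-mediated CYP3A4 expression via luciferase. Treatment: 24 hr with compounds in DMSO at 37 C. Detection: ONE-Glo luminescence.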
Nuclear receptor subfamily 1 group I member 2 (Homo sapiens), sequence (O75469 whole entry, looked up): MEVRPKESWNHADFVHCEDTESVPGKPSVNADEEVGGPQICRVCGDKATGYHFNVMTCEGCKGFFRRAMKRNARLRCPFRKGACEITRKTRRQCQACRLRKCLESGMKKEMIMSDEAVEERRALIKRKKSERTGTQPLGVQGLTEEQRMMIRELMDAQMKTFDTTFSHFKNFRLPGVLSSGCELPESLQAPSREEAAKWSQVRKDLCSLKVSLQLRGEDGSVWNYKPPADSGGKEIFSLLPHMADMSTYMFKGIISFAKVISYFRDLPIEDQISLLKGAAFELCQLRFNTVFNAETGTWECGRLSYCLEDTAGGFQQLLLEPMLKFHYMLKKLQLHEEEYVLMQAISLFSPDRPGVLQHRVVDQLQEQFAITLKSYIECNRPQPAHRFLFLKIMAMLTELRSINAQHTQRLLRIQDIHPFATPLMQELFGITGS
For experiment [14], the target named is Acetylcholinesterase (Homo sapiens) (UniProt P22303). The experiment can be described thus: Acetylcholinesterase (AChE) small molecule antagonists: colormetric cell-based qHTS assay (AID 1347395; calls by dose curve; note: nearly all actives have a fitted effect of over 30% in size; note: potency is the fitted concentration of half-maximal effect). The gist of the method:
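SH-SY5Y cells; cpd 30 min 37 C; + DTNB/acetylthiocholine, 90 min 37 C; colorimetric thiocholine read; qHTS.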

For experiment [15] the target is unchanged. Briefly: Acetylcholinesterase (AChE) small molecule antagonists: enzyme-based qHTS assay (AID 1347397; calls by dose curve; note: nearly all actives have a fitted effect of over 55% in size; note: potency is the fitted concentration of half-maximal effect). Conditions: Potency: AChE enzyme activity inhibition. The gist of the method: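 Tox21 library chemicals are tested in qHTS format against recombinant human AChE. The enzyme, dispensed at 50 mU/mL, sits with compound for 30 min at room temperature. A DTNB–acetylthiocholine cocktail follows, and colour is read after 10 min.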

The target in experiment [16] is Progesterone receptor (Homo sapiens) (UniProt P06401). Briefly: qHTS assay to identify small molecule antagonists of the progesterone receptor (PR) signaling pathway (AID 1346795; active = well fitted inhibition curve with a large enough effect in the signal ratio in the repeat runs, not every such curve was filed as active; the % refers to the signal ratio). The gist of the method: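 Beta-lactamase reporter, HEK293T PR-UAS-bla line; 2% charcoal-stripped FBS; 6 hr pre-incubation, 37C/5% CO2. Compound + R5020 1 nM final, 16 hr. LiveBLAzer B/G FRET substrate, 2 hr RT; fluorescence intensity read.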
Progesterone receptor (Homo sapiens), sequence (P06401 whole entry, looked up): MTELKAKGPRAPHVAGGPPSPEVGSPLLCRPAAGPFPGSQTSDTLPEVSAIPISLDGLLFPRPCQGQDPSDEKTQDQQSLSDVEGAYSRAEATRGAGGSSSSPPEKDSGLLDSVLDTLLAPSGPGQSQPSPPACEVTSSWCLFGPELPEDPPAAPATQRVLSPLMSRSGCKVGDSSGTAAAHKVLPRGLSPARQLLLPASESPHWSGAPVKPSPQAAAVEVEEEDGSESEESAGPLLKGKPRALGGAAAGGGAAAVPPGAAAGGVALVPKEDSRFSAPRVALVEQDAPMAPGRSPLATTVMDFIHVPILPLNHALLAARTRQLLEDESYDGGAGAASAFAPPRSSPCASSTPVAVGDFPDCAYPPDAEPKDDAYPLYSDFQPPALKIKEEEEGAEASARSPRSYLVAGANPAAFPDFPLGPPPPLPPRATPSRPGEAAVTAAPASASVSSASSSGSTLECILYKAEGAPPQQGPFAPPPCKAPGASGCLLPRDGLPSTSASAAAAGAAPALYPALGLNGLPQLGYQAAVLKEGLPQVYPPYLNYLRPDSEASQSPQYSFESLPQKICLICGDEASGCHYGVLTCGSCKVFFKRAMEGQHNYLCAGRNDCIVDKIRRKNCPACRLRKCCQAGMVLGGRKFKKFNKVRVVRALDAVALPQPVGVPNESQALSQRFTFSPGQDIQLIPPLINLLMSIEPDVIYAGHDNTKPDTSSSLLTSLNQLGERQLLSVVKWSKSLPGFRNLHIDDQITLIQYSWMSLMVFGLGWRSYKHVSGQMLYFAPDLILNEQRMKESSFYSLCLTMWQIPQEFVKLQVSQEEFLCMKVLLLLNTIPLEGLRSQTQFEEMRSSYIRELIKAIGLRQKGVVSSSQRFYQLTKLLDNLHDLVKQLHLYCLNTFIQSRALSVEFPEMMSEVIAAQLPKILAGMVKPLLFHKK

Experiment [17] in a line: qHTS assay to identify small molecule agonists of the progesterone receptor (PR) signaling pathway - cell viability counter screen (AID 1346799; calls by dose curve; note: nearly all actives have a fitted effect of over 45% in size). The gist of the method:
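HEK293T PR-UAS-bla, 3,000 cells/well, 2% charcoal-stripped FBS; 6 h settle, compound 16 h at 37C/5% CO2; LiveBLAzer 2 h RT, then CellTiter-Glo 30 min RT, luminescence read.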

The target of experiment [18] is Nuclear receptor subfamily 1 group I member 2 (Rattus norvegicus) (UniProt Q9R1A7). The experiment can be described thus: Rat pregnane X receptor (rPXR) activation by small molecules, qHTS assay (AID 1346983). Note: nearly all actives have a fitted effect of over 20% in size. The following applies: rPXR luciferase reporter cells, One-Glo luminescence, 24 h; max activation: hits give high values. The gist of the method:
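Cell-based rPXR luciferase reporter assay, 2,000 cells per well, rested 5hr at 37 C before compound addition in DMSO, then 24 hr at 37 C. One-Glo reagent was added and luminescence read after 30 min at room temperature.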

Experiment [19] deals with Nuclear receptor subfamily 1 group I member 2 (Homo sapiens) (UniProt O75469). Briefly: CYP3A4 induction through human pregnane X receptor (PXR) by small molecules, qHTS assay (AID 1346984). Note: nearly all actives have a fitted effect of over 40% in size. Summed up: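 After 24 h at 37C with compound, DPX-2 cells (HepG2, co-transfected PXR response element and CYP3A4 promoter-luciferase) got 3uM final P450-Glo Luciferin-IPA for 3 h; One-Glo luminescence followed.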

Experiment [20] has the same target. The experiment can be described thus: Human pregnane X receptor (PXR) activation by small molecules, qHTS assay (AID 1346985). Note: nearly all actives have a fitted effect of over 40% in size. Summed up: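 DPX-2 cells (HepG2 co-transfected with a PXR response element and a CYP3A4-promoter luciferase construct) were seeded at 2,000 per well, rested 5 hr at 37C, then exposed to DMSO-dissolved compounds for 24 hr. Activation was read as luciferase luminescence.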
% is set by controls: 0 for no effect and ±100 for the full control effect.

Thyrotropin-releasing hormone receptor (Homo sapiens), sequence (P34981 whole entry, looked up): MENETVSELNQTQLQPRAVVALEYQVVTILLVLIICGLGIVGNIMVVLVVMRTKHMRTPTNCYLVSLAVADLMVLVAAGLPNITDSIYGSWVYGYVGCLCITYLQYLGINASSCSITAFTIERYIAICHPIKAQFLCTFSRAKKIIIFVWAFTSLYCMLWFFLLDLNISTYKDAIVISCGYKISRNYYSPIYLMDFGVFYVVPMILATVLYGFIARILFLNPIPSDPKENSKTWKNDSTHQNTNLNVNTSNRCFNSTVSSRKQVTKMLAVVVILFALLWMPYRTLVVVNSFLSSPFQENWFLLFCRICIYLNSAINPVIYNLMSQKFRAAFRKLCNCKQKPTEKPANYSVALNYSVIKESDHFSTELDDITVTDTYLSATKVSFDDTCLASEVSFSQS
Acetylcholinesterase (Homo sapiens), sequence (P22303 whole entry, looked up): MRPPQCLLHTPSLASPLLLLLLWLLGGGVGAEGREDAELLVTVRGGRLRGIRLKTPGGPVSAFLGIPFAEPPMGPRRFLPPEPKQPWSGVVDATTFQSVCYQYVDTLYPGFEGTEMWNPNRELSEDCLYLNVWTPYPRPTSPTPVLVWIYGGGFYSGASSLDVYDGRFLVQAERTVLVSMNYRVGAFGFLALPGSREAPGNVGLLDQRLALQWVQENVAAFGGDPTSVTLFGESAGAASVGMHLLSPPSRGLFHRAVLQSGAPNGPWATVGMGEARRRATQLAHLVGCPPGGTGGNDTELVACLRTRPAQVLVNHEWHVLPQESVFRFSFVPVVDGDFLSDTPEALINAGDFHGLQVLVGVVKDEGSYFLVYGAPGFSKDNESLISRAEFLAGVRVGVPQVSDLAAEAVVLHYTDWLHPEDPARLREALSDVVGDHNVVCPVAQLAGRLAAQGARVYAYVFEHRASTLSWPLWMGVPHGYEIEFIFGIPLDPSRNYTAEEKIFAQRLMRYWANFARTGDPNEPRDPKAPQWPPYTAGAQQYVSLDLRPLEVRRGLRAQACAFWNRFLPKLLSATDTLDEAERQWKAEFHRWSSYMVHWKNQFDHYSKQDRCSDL
Nuclear receptor subfamily 1 group I member 2 (Rattus norvegicus), sequence (Q9R1A7 whole entry, looked up): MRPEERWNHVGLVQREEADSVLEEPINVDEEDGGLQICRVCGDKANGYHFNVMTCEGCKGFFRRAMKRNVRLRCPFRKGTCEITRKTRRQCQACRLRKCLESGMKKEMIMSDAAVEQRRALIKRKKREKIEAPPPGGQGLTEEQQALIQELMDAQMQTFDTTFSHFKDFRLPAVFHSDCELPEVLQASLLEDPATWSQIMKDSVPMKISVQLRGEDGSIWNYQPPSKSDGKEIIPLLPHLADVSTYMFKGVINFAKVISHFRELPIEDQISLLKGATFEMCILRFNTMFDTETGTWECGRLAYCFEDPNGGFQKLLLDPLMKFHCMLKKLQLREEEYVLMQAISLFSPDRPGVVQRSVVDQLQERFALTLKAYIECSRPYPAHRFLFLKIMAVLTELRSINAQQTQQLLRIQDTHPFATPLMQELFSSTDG

Regarding `CCCSP(=S)(OCC)Oc1ccc(Cl)cc1Cl` (configuration not stated), the Potency result in experiment [1], in [2], in [3], in experiment [8], in [9] and in experiment [10] was “inactive” throughout. Also, the Potency entry in experiment [11], in experiment [12], in experiment [14] and in experiment [15] was “inactive” each time. Also, the result in experiment [4], in experiment [5], in experiment [6] and in [7] was inactive. The Potency in experiment [13] is 30.6 µM (active).
`CCN(CC)C(=O)[C@@H]1C=C2c3cccc4[nH]cc(c34)C[C@H]2N(C)C1`: the Potency entry in experiment [1], in experiment [16], in experiment [3], in experiment [9] and in [11] was “inactive” each time. The outcome in experiment [4], in experiment [5], in experiment [6] and in [7] was inactive. The Potency in experiment [10] is 89.8 µM (active); in experiment [13], 80 µM (active); in experiment [14], 73.8 µM (active); in experiment [15], 104 µM (active).
For the molecule `CNNC`, the Potency entry in experiment [1], in experiment [2], in [17], in [3], in experiment [8] and in experiment [9] was “inactive” throughout. For the same molecule, the Potency result in [10], in experiment [11], in [12], in experiment [13], in [14] and in [15] was “inactive” each time. Also, the outcome in experiment [4], in experiment [5], in experiment [6] and in [7] was inactive.
In the case of `CCOP(=S)(OCC)SCSP(=S)(OCC)OCC`, the Potency result in experiment [1], in [2], in [17], in experiment [3], in experiment [9] and in [12] was “inactive” in each case. Moreover, the molecule was classed as inactive in experiment [5], in [6] and in [7]. For the same molecule, the values for the Potency in experiment [13], in experiment [14] and in [15] were 5.45 µM (active), 39.9 µM (active) and 63.3 µM (active), respectively.
Turning to `CC1CCC(=O)O1` (configuration not stated), the Potency entry in experiment [1], in experiment [16], in experiment [3], in [8], in experiment [9] and in experiment [10] was “inactive” throughout. Further, the Potency result in [11], in experiment [12], in experiment [13], in experiment [14] and in experiment [15] was “inactive” each time. The molecule was called inactive in experiment [4], in experiment [5], in [6] and in experiment [7].
Consider `COc1ccc2c(c1OC)CN1CCc3cc4c(cc3C1C2)OCO4` (configuration not stated), for which the Potency result in experiment [1], in [2], in experiment [17], in experiment [3], in experiment [8] and in [9] was “inactive” throughout. In addition, the Potency result in [11], in experiment [12], in experiment [13], in experiment [19] and in experiment [20] was “inactive” throughout. In addition, the molecule was classed as inactive in [5], in experiment [6] and in experiment [7]. Besides, the max activation in [18] is 0.596%. The Potency in experiment [15] was 5.49 µM (active).
As to `O=C1CN2CCOC2(c2ccccc2Cl)c2cc(Cl)ccc2N1` (configuration not stated), the Potency result in experiment [1], in [2], in experiment [17], in experiment [8], in experiment [9] and in experiment [10] was “inactive” throughout. For the same molecule, the Potency result in [11], in experiment [12], in experiment [14] and in experiment [15] was “inactive” in each case. The outcome in [4] and in experiment [5] was inactive.
Consider `O=C(NCO)NCO`, for which the Potency result in experiment [1], in [2], in experiment [17], in experiment [3], in [8] and in experiment [9] was “inactive” throughout. In addition, the Potency entry in [10], in experiment [11], in experiment [12], in [13] and in experiment [14] was “inactive” each time. Further, the molecule was called inactive in experiment [4] and in experiment [5].
As to `CCOC(=O)/C=C(C)/C=C/C[C@@H](C)CCCC(C)C`, the Potency result in experiment [1], in experiment [2], in experiment [17], in experiment [3], in experiment [8] and in experiment [9] was “inactive” in each case. Moreover, the Potency entry in [12], in [19], in experiment [20], in experiment [14] and in [15] was “inactive” in each case. Also, the molecule was called inactive in [5], in experiment [6] and in [7]. For the same molecule, the max activation in experiment [18] was -2.62%.
